Molecules are shown by their SMILES. “And” between values parts separate entries of the source, which are not always exact repeats. Equal values may be shown once. Inconclusive results are not listed. Some structures have more than one record in an assay (separate samples or runs), and their calls can disagree. The source made the active and inactive calls. How the source made its calls: active means hit-call score of the fitted dose curve at least 0.9, where 1 is the maximum; inconclusive means response in the unintended direction; inactive means score below 0.9.

Test [1] has as its target AR (gene 367) (UniProt P10275). The test is described as follows: ACEA_AR_agonist_80hr: ACEA Biosciences xCELLigence Real-Time Cell Analysis on Androgen Receptor Agonism for Proliferation (AID 2283783).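 Further: hits increase impedance growth signal above DMSO baseline.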 Summed up:
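Real-time cell-growth kinetics were recorded by electrode impedance in 22Rv1 cells exposed to test chemicals up to 100 uM final; the 80 h timepoint served as the readout, fitted upward relative to DMSO controls, in biological duplicate.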

A short description of test [2]: STM_H9_NormalizedViability: Cytotoxicity Assessment at 120 hours in the Stemina devTOX quickPredict H9 human embryonic stem cell (hESC)-based Assay (AID 2283784). Summed up: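 Here, H9 cells received test compound with daily medium renewal. Each plate included methotrexate references (1uM, 5 nM), 0.1% DMSO and media blanks; CellTiter-Fluor RFU was normalized to DMSO.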

Test [3] concerns the target AR (gene 367) (UniProt P10275). The test is described as follows: ACEA_AR_antagonist_80hr: ACEA Biosciences xCELLigence Real-Time Cell Analysis on Androgen Receptor Antagonism for Proliferation (AID 2283787).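 Further: 22Rv1 human prostate cancer cells with growth followed by electrical impedance; hits lower the impedance growth signal relative to DMSO.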 The gist of the method:
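Using 22Rv1 cells held in assay medium, we dosed compounds (100 uM maximum final, 1:4 serial, eight points, 0.5% DMSO at top) and recorded cell-electrode impedance; the 80 hr timepoint was analyzed against DMSO.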

Test [4] is described as follows: ATG_M_19_XSP1: Attagene TRANS-FACTORIAL Multi-Species (XSP1) HepG2 Assay for M19 Transcription Factor (Internal Marker) (AID 2283798). Summed up: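 Readout is reporter mRNA induction quantified via RT-PCR, 6-FAM labeling, HpaI digestion and capillary electrophoresis, fitted in the positive direction versus DMSO baseline. Transfected HepG2 cells exposed 24 h, medium including 3 nM 6-alpha-fluorotestosterone.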

The target of test [5] is GAL4 Transcription Factor (Internal Marker), GAL4 (gene 855828) (UniProt P04386). Nature of the test: ATG_GAL4_XSP1: Attagene TRANS-FACTORIAL Multi-Species (XSP1) HepG2 Assay for GAL4 Transcription Factor (Internal Marker) (AID 2283789). The gist of the method:
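This background-control endpoint measures GAL4-driven reporter mRNA via RT-PCR and capillary electrophoresis of labelled fragments. Transiently transfected HepG2 cells were treated 24 h, with 3 nM 6-alpha-fluorotestosterone included, and gain-of-signal was fitted against DMSO.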

Test [6] concerns the target Peroxisome proliferator-activated receptor gamma (Homo sapiens) (UniProt P37231). Nature of the test: ATG_hPPARg_XSP1: Attagene TRANS-FACTORIAL Multi-Species (XSP1) HepG2 Assay for human Peroxisome Proliferator-activated Receptor gamma (PPARg) (AID 2283800). Summed up: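 Reporter mRNA induction, measured by RT-PCR with capillary electrophoresis 24 h after dosing, scored as gain over DMSO. Transfected HepG2 cells express exogenous NR-Gal4 chimeras driving GAL4-UAS reporters; medium includes 3 nM 6-alpha-fluorotestosterone.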

In test [7] the test system is turtle Androgen Receptor (AR), gene 101947425. Nature of the test: ATG_trAR_XSP1: Attagene TRANS-FACTORIAL Multi-Species (XSP1) HepG2 Assay for turtle Androgen Receptor (AR) (AID 2283786). Summed up: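 Partial androgen stimulation is provided by 3 nM 6-alpha-fluorotestosterone in a multi-species trans-factorial panel expressing a turtle AR–GAL4 fusion in HepG2. After 24 h, reporter mRNA is measured by RT-PCR and capillary electrophoresis and fitted upward against DMSO.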

Test [8] is described as follows: ACEA_ER_AUC_viability: ACEA Biosciences xCELLigence Real-Time Cell Analysis on Estrogen Receptor Agonism for Viability (AID 2283782).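 Further: hit means loss of impedance signal meaning reduced cell growth or viability.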 Summed up: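 Continuous-exposure impedance cell analysis uses T-47D cells in charcoal-stripped serum, eight 1:4 dilutions topping at 100 uM final, biological duplicate. Area under the growth curve at 80 h is fitted against DMSO baseline.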

Test [9] in a line: ATG_M_06_XSP1: Attagene TRANS-FACTORIAL Multi-Species (XSP1) HepG2 Assay for M06 Transcription Factor (Internal Marker) (AID 2283790). The gist of the method: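 This background-control readout tracks M06 reporter mRNA, measured by RT-PCR and capillary electrophoresis. HepG2 cells transiently carrying the GAL4-UAS reporter panel were dosed for 24 h with 3 nM 6-alpha-fluorotestosterone added for partial AR stimulation; increases were scored relative to DMSO.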

A short description of test [10]: ATG_M_61_XSP1: Attagene TRANS-FACTORIAL Multi-Species (XSP1) HepG2 Assay for M61 Transcription Factor (Internal Marker) (AID 2283797). The gist of the method:
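Background-control readout: reporter transcripts measured by RT-PCR and capillary electrophoresis 24 h after dosing transiently transfected HepG2 multi-reporter cells, with 3 nM 6-alpha-fluorotestosterone present. Fitted in the positive direction relative to DMSO.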

For test [11], the system named is zebrafish Peroxisome Proliferator-activated Receptor gamma (PPARg), gene 557037. The test is described as follows: ATG_zfPPARg_XSP1: Attagene TRANS-FACTORIAL Multi-Species (XSP1) HepG2 Assay for zebrafish Peroxisome Proliferator-activated Receptor gamma (PPARg) (AID 2283801). Summed up: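 Trans-activation readout of chimeric zebrafish PPARg–GAL4 in transiently transfected human HepG2 cells, 24 h chemical exposure (medium includes 3 nM 6-alpha-fluorotestosterone). Reporter transcripts measured by RT-PCR and capillary electrophoresis, fitted as gain over DMSO.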

Test [12] concerns the target mouse Peroxisome Proliferator-activated Receptor gamma (PPARg), Pparg (gene 19016) (UniProt P37238). Nature of the test: ATG_mPPARg_XSP1: Attagene TRANS-FACTORIAL Multi-Species (XSP1) HepG2 Assay for mouse Peroxisome Proliferator-activated Receptor gamma (PPARg) (AID 2283802). The gist of the method:
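Readout is reporter mRNA induction, measured by RT-PCR with 6-FAM labelling, HpaI digestion and capillary electrophoresis, 24 h post-dose relative to DMSO. Transient multi-reporter transfection of human HepG2 with mouse PPARg–GAL4 fusion; 3 nM 6-alpha-fluorotestosterone included.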

Test [13] deals with Nuclear receptor subfamily 1 group I member 2 (Mus musculus) (UniProt O54915). The test is described as follows: ATG_mPXR_XSP1: Attagene TRANS-FACTORIAL Multi-Species (XSP1) HepG2 Assay for mouse Pregnane X Receptor (PXR) (AID 2283803). The gist of the method: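 Transiently transfected HepG2 cells expressing a receptor-Gal4 chimera drive a GAL4-UAS reporter; 3 nM 6-alpha-fluorotestosterone included. Reporter mRNA read 24 h post-dose by RT-PCR and capillary electrophoresis; gain of signal relative to DMSO.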

The target in test [14] is zebrafish Thyroid Hormone Receptor alpha (TRa), thraa (gene 30670) (UniProt Q98867). The test is described as follows: ATG_zfTRa_XSP1: Attagene TRANS-FACTORIAL Multi-Species (XSP1) HepG2 Assay for zebrafish Thyroid Hormone Receptor alpha (TRa) (AID 2283807). Summed up:
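Reporter transcripts driven by a chimeric zebrafish TRa–Gal4 protein were measured by RT-PCR with fluorescent labelling and capillary electrophoresis. These came from transiently transfected HepG2 cells after 24 h chemical exposure, with 3 nM 6-alpha-fluorotestosterone added; baseline was DMSO.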

Sequence of AR (gene 367) (P10275 whole entry, looked up): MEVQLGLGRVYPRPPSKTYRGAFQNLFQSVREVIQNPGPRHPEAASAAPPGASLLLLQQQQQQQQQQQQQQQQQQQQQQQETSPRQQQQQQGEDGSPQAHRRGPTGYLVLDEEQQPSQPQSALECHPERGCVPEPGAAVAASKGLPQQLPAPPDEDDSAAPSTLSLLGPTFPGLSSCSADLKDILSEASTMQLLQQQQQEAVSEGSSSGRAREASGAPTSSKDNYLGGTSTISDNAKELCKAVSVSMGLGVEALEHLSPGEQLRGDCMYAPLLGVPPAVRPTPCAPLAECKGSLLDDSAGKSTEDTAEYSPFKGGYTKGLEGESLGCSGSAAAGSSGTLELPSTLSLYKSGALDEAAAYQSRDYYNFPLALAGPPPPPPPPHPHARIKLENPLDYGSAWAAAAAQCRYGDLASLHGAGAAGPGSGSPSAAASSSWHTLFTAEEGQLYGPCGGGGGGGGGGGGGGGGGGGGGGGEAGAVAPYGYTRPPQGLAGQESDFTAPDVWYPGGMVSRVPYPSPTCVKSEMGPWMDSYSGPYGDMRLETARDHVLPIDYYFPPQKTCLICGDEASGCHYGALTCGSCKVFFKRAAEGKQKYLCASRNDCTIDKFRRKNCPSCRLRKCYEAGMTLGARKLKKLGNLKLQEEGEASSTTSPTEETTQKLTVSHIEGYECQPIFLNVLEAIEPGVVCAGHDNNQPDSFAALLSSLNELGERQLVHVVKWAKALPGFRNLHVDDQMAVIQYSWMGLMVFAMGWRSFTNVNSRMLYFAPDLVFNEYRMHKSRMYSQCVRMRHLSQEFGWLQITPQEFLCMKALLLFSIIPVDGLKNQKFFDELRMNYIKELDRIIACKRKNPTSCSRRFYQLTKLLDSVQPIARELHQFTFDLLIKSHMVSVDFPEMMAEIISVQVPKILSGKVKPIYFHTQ
Sequence of Peroxisome proliferator-activated receptor gamma (Homo sapiens) (P37231 whole entry, looked up, the tested form may be a part): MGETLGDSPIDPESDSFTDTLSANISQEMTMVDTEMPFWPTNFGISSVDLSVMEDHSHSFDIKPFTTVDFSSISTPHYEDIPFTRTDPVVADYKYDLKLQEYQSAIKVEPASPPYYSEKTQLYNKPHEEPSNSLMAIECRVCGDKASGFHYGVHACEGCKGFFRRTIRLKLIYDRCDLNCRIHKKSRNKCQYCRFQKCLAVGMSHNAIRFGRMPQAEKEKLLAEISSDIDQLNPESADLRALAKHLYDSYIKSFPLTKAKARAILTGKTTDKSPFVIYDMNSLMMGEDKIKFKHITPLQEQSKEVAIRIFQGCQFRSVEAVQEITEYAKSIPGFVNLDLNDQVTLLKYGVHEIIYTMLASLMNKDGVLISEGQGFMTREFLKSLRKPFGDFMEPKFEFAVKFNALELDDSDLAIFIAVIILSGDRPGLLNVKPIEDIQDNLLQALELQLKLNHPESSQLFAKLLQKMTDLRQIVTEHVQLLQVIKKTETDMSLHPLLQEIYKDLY
Sequence of mouse Peroxisome Proliferator-activated Receptor gamma (PPARg), Pparg (gene 19016) (P37238 whole entry, looked up, the tested form may be a part): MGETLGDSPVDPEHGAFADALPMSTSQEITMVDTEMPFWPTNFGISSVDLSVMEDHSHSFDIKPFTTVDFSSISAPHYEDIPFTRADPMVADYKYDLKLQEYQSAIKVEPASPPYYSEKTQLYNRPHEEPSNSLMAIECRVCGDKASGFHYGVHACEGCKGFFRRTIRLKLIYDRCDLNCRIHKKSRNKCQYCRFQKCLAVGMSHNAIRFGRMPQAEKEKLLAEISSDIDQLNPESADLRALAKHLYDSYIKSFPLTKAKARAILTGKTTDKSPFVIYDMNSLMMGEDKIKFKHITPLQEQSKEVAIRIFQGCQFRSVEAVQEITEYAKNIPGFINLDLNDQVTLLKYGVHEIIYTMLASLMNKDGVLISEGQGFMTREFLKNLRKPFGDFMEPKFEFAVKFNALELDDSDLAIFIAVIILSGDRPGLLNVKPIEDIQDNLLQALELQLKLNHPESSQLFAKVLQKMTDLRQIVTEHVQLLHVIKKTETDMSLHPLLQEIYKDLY
Sequence of GAL4 Transcription Factor (Internal Marker), GAL4 (gene 855828) (P04386 whole entry, looked up, the tested form may be a part): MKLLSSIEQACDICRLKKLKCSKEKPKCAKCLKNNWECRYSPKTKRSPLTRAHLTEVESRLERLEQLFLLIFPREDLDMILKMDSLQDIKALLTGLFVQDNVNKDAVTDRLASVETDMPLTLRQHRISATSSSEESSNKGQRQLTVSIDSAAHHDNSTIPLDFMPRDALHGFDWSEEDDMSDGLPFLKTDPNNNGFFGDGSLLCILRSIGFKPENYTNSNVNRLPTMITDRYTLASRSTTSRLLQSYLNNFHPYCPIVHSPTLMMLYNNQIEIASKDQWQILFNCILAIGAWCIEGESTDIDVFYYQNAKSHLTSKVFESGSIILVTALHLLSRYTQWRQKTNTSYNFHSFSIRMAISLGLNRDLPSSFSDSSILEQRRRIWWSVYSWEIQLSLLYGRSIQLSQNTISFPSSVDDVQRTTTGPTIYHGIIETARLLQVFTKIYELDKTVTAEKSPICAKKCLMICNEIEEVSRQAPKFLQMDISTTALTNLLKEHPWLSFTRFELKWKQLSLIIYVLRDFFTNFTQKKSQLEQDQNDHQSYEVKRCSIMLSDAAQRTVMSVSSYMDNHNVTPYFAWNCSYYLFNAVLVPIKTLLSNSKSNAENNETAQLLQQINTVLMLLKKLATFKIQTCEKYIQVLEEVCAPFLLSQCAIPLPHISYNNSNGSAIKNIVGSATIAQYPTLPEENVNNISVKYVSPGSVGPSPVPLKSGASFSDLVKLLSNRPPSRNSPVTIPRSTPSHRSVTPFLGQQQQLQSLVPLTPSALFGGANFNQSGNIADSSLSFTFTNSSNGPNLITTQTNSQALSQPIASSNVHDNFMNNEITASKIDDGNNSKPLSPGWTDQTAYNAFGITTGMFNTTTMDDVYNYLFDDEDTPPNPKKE
Sequence of Nuclear receptor subfamily 1 group I member 2 (Mus musculus) (O54915 whole entry, looked up, the tested form may be a part): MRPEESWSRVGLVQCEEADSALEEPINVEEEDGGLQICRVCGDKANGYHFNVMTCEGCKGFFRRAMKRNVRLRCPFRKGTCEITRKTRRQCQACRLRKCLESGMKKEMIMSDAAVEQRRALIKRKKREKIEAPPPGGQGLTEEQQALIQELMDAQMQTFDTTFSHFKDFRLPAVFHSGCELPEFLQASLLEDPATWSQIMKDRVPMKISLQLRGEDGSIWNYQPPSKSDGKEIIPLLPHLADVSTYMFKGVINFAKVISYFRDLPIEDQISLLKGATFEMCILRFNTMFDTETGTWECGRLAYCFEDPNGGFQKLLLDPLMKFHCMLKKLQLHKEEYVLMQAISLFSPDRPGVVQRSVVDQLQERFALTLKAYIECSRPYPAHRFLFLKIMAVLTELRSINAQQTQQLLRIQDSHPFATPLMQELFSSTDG
Sequence of zebrafish Thyroid Hormone Receptor alpha (TRa), thraa (gene 30670) (Q98867 whole entry, looked up, the tested form may be a part): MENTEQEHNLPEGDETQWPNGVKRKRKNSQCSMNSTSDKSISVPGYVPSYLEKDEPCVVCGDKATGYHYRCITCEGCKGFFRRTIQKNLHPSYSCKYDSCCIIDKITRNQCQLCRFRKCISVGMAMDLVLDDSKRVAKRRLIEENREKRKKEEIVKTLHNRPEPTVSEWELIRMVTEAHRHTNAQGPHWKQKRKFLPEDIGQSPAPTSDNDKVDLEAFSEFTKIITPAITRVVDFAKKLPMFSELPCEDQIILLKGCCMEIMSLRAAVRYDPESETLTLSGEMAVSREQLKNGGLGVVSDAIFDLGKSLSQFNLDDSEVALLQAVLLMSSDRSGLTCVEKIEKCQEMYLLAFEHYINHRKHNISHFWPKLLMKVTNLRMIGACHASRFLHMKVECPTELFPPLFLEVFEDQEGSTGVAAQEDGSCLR

For `O=C1C2(Cl)C3(Cl)C4(Cl)C(Cl)(Cl)C5(Cl)C3(Cl)C1(Cl)C5(Cl)C24Cl` (centres undefined), the compound was classed as inactive (with AR (gene 367) [1]; in test [2]). In addition, in the test with AR (gene 367) [3], the AC50 was 7.92 µM (active).

In the case of `CC(C)(C)CC(C)(C)c1ccc(O)cc1`, the result (with AR (gene 367) [1]; in [4]) was inactive.

For `CC12CC1(C)C(=O)N(c1cc(Cl)cc(Cl)c1)C2=O` (centres undefined), the result in test [2], in [5] and in test [6] was inactive. Moreover, the AC50 with AR (gene 367) [3] is 78.4 µM (active).

`C[C@]12CCC(=O)C[C@@H]1CC[C@@H]1[C@@H]2CC[C@]2(C)[C@@H](O)CC[C@@H]12`: in test [7], the AC50 was 0.168 µM (active). Besides, the result in [4] was inactive.

For `CC1(C)CCC(Cc2ccc(Cl)cc2)C1(O)Cn1cncn1` (centres undefined), the outcome in test [6] was inactive.

Take `Cc1ccccc1N`: in test [8], the AC50 was 0.893 µM (active) and the call was inactive.

Take `COP(=S)(OC)Oc1ccc(Sc2ccc(OP(=S)(OC)OC)cc2)cc1`: the concentration at half-maximal activity (AC50) in test [8] was 85.5 µM (active). In the test with AR (gene 367) [3], the compound was called inactive.

On to `Cc1ccc2ccccc2c1C`, for which, in the test with AR (gene 367) [3], the AC50 is 16.6 µM (active).

`C=C(C)C(=O)[O][Sn]([CH2]CCC)([CH2]CCC)[CH2]CCC`: the AC50 is 1.43 µM (active) in [8] and 0.713 µM (active) in test [2].

Consider `CC(C)OC(=O)Nc1ccccc1`, for which the call in test [8] was inactive.

As for `CC(C)=C[C@@H]1[C@@H](C(=O)OCc2coc(Cc3ccccc3)c2)C1(C)C`, the call in [8] was inactive.

Regarding `O=[N+]([O-])c1ccc(O)c([N+](=O)[O-])c1`, the compound was called inactive (in the test with AR (gene 367) [1]; in [2]). Further, in the test with AR (gene 367) [3], the AC50 is 50 µM (active).

`CC(=O)[O][Hg][c]1ccccc1`: the AC50 in test [8] is 1.32 µM (active); in test [2], 0.387 µM (active); in the test with AR (gene 367) [3], 1.21 µM (active).

`C[C@@H]1C[C@@H]([C@H](O)CC2CC(=O)NC(=O)C2)C(=O)[C@@H](C)C1`: the AC50 in [8] was 522 nM (active) and 1.49 µM (active); in [2], 2.46 µM (active).

Consider `Oc1c(I)cc(I)cc1I`, for which the half-maximal activity concentration (AC50) in [8] is 87.9 µM (active).

With `COP(=O)(OC)O/C(=C\Cl)c1cc(Cl)c(Cl)cc1Cl`, the AC50 in test [8] is 58.1 µM (active); in test [6] it was 14 µM (active); in [12] it was 32.3 µM (active); in test [13], 30.3 µM (active). Also, the compound was classed as inactive (with AR (gene 367) [3]; in [9]; in [10]; in [11]; in [14]).

As for `O=C(Nc1ccc2[nH]ccc2c1)c1cc2cc(F)ccc2n1Cc1cccc(F)c1`, the AC50 in [8] is 12.4 µM (active). In addition, the result in [2] was inactive.

On to `C=CC(=O)OCCCCCC(C)C`, for which, in test [8], the result was inactive. Further, the AC50 with AR (gene 367) [1] is 50 µM (active).

As for `CCC1(c2ccc(N)cc2)CCC(=O)NC1=O` (centres undefined), the compound was classed as inactive (in test [8]; in the test with AR (gene 367) [3]).

As for `CCC(C)(C)c1ccc(O)c(C(C)(C)CC)c1`, the half-maximal activity concentration (AC50) in test [8] was 14.9 µM (active).

On to `O=C1C(Cl)=C(Cl)C(=O)c2ccccc21`, for which, in test [8], the concentration at half-maximal activity (AC50) is 16.7 µM (active).

As for `Cc1ccccc1C(=O)Nc1cccc(OC(C)C)c1`, in the test with AR (gene 367) [3], the compound was classed as inactive.

As to `Cn1sc(Cl)cc1=O`, the AC50 in test [8] is 86.9 µM (active).

For `CCC(=O)C(CC(C)N(C)C)(c1ccccc1)c1ccccc1` (centres undefined), the concentration at half-maximal activity (AC50) in test [8] is 36.2 µM (active); with AR (gene 367) [3], 28.2 µM (active).

Consider `Clc1ccc(COC(Cn2ccnc2)c2ccc(Cl)cc2Cl)cc1` (centres undefined), for which the results for the half-maximal activity concentration (AC50) (in test [8]; in the test with AR (gene 367) [3]) were 21.5 µM (active) and 8.61 µM (active), respectively.

For `ClC1(Cl)C2(Cl)C3(Cl)C4(Cl)C(Cl)(Cl)C5(Cl)C3(Cl)C1(Cl)C5(Cl)C24Cl` (centres undefined), the compound was classed as inactive (in [8]; in [2]; with AR (gene 367) [3]).

For the compound `C[C@H]1CCCC(=O)CCC/C=C/c2cc(O)cc(O)c2C(=O)O1`, the compound was called inactive with AR (gene 367) [1]. In addition, the AC50 with AR (gene 367) [3] is 13.9 µM (active).

Take `O=c1[nH]c(=O)[nH]c(=O)[nH]1`: the outcome (in [8]; with AR (gene 367) [1]; with AR (gene 367) [3]) was inactive.

With `COP(=O)(OC)OC`, the outcome (in [8]; in the test with AR (gene 367) [3]) was inactive.

For the compound `O=C(O)C(Cl)(Cl)Cl`, the call in [8] and in [2] was inactive.

On to `CC(C)c1cccc(C(C)C)c1O`, for which the call in the test with AR (gene 367) [3] was inactive.

For the compound `CCOP(=S)(OCC)Oc1nc(Cl)c(Cl)cc1Cl`, the figures for the concentration at half-maximal activity (AC50) (in test [8]; with AR (gene 367) [3]) were 87.6 µM (active) and 74.9 µM (active), respectively.

On to `CC(C)(c1ccc(OCC2CO2)cc1)c1ccc(OCC2CO2)cc1` (centres undefined), for which the AC50 in [8] is 82.5 µM (active). Further, the compound was called inactive in the test with AR (gene 367) [1] and with AR (gene 367) [3].

Turning to `c1cc[c]([Hg][c]2ccccc2)cc1`, the results for the AC50 (in test [8]; in the test with AR (gene 367) [3]) were 36.3 µM (active) and 21.9 µM (active), respectively. For the same compound, the outcome in the test with AR (gene 367) [1] was inactive.

For `CCN1CCC2(CC1)COc1cc3c(cc12)N(C(=O)c1ccc(-c2ccc(-c4nnc(C)o4)cc2C)cc1)CC3`, the AC50 in [8] is 8.01 µM (active); in [2], 8.14 µM (active); in the test with AR (gene 367) [3], 8.66 µM (active). The call with AR (gene 367) [1] was inactive.

On to `ClCC(Cl)CCl`, for which, in [2], the result was inactive.

Source of the values: PubChem BioAssay (EPA / NIEHS).
